The target in assay [1] is Thyrotropin receptor (Homo sapiens) (UniProt P16473). Description: qHTS Assay for Antagonists of the Thyroid Stimulating Hormone Receptor (AID 488980). Also: series mostly up to about 58 µM; 0% is about no effect. The method in brief:
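Cells expressing human TSHR (HEK293) are dispensed in HBSS/HEPES containing 70 uM RO 20-1724, compound is added, then TSH at EC80 (4 nM final). Antibody in lysis buffer follows, 30 minutes at room temperature before HTRF detection.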
A general note: qHTS replaces the single test concentration by a dilution series.

Assay [2] concerns the target D(1A) dopamine receptor (Homo sapiens) (UniProt P21728). Description: HTS Assay for Allosteric Agonists of the Human D1 Dopamine Receptor: Primary Screen for Agonists (AID 488981). Also: potency is read from the fitted curve at half-maximal effect. As to activation: 0% is about no effect. The method in brief:
(§1)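 Tetracycline-induced HEK293 Trex D1 cells with forced coupling to calcium, loaded with no-wash calcium dye; kinetic fluorescence read 180 s after compound addition for agonism, then a further 180 s after an EC20 dopamine challenge for potentiation.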

Assay [3] has the same target. Nature of the assay: HTS Assay for Allosteric Agonists of the Human D1 Dopamine Receptor: Primary Screen for Potentiators (AID 488982). Also: 0% is about no effect. The method, boiled down: as §1
For assay [4] the target is unchanged. Nature of the assay: HTS Assay for Allosteric Agonists of the Human D1 Dopamine Receptor: Primary Screen for Antagonists (AID 488983).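 Also: calcium flux response to an EC80 dopamine challenge measured with no-wash dye; nearly all actives have a fitted effect of over 65% in size.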 Also: potency is read from the fitted curve at half-maximal effect. The method in brief: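 Tetracycline-induced HEK293 T-REx cells expressing force-coupled D1 were plated overnight at 30 C, dye-loaded for calcium, and read kinetically. Compounds were pinned in, then an EC80 dopamine challenge followed after 180 s to reveal antagonism.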

Assay [5] addresses ATPase family AAA domain-containing protein 5 (Homo sapiens) (UniProt Q96QE3). Nature of the assay: Validation screen for small molecules that inhibit ELG1-dependent DNA repair in human embryonic kidney (HEK293T) cells expressing luciferase-tagged ELG1 (AID 493107). Also: nearly all actives have a fitted effect of over 70% in size. Also: potency is read from the fitted curve at half-maximal effect. The method in brief:
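HEK293T cells expressing luciferase-tagged ELG1 were co-treated with 5-fluorouridine and compound or DMSO for 16 hr at 37 °C, 5% CO2. Luciferase activity was then read with ONE-Glo after 30 min at room temperature; suppressed signal indicates blocked ELG1 function.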

For assay [6], the target named is Thyrotropin-releasing hormone receptor (Homo sapiens) (UniProt P34981). Description: qHTS for Small Molecule Agonists and Allosteric Enhancers of Human TRH Receptor: Validation Screen for Agonists (AID 493127;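 active = calcium activation more than 3 SD above the typical response in the agonist read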;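 also: intracellular calcium rise by fluo-8 fluorescence before TRH EC20 addition; 0% is about no effect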). The conditions noted are these: TRH receptor agonist cell assay; at 2 µM; stronger effect = higher value. The method in brief:
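TRHR-expressing cells were plated overnight in serum-containing medium, then loaded with fluo-8 calcium dye at room temperature for 30 min–1.5 h. After a 10 s baseline, compound was pin-transferred and calcium fluorescence (ex 480/em 530) read kinetically for agonist response.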

The nature of assay [7]: Nrf2 qHTS screen for inhibitors: Validation (AID 493153; active = well fitted inhibition curve with a large enough effect in the main read-out, with a control signal flat, not every such curve was filed as active). The conditions noted are these: Potency: luciferase luminescence; viability change: measured here: cytotoxicity max response. The method in brief:
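A549 cells carrying an ARE-driven firefly luciferase reporter, in 5% FBS OPTI-MEM, were treated with compounds in concentration-response for 18-24 h at 37°C. Viability was read by CellTiter-Fluor fluorescence, then Nrf2 activity by luciferase luminescence.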

The nature of assay [8]: Validation screen for small molecules that induce genotoxicity in human embryonic kidney (HEK293T) cells expressing luciferase-tagged ELG1 (AID 493106). Also: potency is read from the fitted curve at half-maximal effect. The method in brief: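 HEK293T cells expressing luciferase-tagged ELG1 were exposed to compound or DMSO vehicle for 16 hr at 37 °C, 5% CO2. Genotoxic stress raises ELG1 levels, so increased luciferase signal after ONE-Glo addition and 30 min at room temperature marks hits.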

Assay [9] deals with Tyrosyl-DNA phosphodiesterase 1 (Homo sapiens) (UniProt Q9NUW8). Nature of the assay: Confirmation Assay for Inhibitors of Tyrosyl-DNA Phosphodiesterase (TDP1) (AID 489007). Also: potency is read from the fitted curve at half-maximal effect; nearly all actives have a fitted effect of over 40% in size. The settings on record: recombinant human TDP1 enzymatic activity, dose-response. The source says:
Human tyrosyl-DNA phosphodiesterase I (Tdp1) is a rational anticancer target because this enzyme is involved in the repair of DNA lesions created by the trapping of human DNA topoisomerase I (Top1) following treatment by anticancer agents such as camptothecins. Recombinant Tdp1 was expressed and purified from E. coli in the laboratory (Anthony et al, Nucleic Acids Research, 2007, Vol. 35, 4474-4484). A Tdp1 DNA substrate bearing a 5' biotin and a 3' phospho-tyrosine was obtained by custom synthesis. This oligonucleotidic DNA substrate was subsequently coupled to a fluorescein isothiocyanate (FITC) group via the free amino group present on the phospho-tyrosine. Tdp1 was screened against the NCGC small molecule library using the AlphaScreen (AS) detection method in which a streptavidin donor AS bead is bound at the 5' end and an anti-FITC AS acceptor bead is bound at the 3' end of the DNA oligonucleotidic substrate. In the presence of Tdp1, the enzyme cleaves the tyrosine-FITC group, leaving a 3' end phosphate on the DNA substrate. This cleavage reaction results in a loss of signal in AS.
This BioAssay is a confirmation of followup compounds from primary TDP1 screen (AID:485290)
NIH Molecular Libraries Probe Production Network [MLPCN] […]
3 ul of Tdp1 enzyme is dispensed to 1536-well Kalypsys black solid bottom plates. […] The detection is then performed on a PerkinElmer Envision reader.

Assay [10] deals with ATP-dependent 6-phosphofructokinase (Trypanosoma brucei brucei) (UniProt O15648). Nature of the assay: qHTS Assay to Find Inhibitors of T. brucei phosphofructokinase: hit validation (AID 492961).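 Also: luminescence reports ADP formed as PFK phosphorylates fructose-6-phosphate with ATP; series mostly up to about 51 µM; % is scaled to controls: 0 for no effect and ±100 for the full control effect.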 The method, boiled down: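 Compounds titrated; %activity normalized to 0x and 1x enzyme controls, curve-fitted. Readout: ADP-Glo luminescence after 45 min room-temperature reaction of 1.25 nM PFK, 0.1 mM ATP, 0.5 mM F6P, pH 8.0.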
Sequence of ATP-dependent 6-phosphofructokinase (Trypanosoma brucei brucei) (O15648 whole entry, looked up): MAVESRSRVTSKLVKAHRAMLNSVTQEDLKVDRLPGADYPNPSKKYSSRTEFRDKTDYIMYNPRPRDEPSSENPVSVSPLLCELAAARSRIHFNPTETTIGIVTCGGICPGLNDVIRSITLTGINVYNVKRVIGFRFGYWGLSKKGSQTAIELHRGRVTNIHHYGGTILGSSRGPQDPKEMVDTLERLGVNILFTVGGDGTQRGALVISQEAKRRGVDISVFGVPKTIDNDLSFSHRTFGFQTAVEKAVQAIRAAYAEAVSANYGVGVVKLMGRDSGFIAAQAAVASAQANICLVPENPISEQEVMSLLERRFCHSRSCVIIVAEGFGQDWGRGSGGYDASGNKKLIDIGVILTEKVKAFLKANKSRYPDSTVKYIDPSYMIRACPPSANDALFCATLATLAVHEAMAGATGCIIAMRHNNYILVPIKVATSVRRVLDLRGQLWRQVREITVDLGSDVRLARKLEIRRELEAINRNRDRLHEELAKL

Results filed as inconclusive are left out. Active and inactive are the calls of the source. Unless noted, calls follow the shape of the dose curve; as a rule, active = well fitted curve in the direction sought with a large enough effect; inconclusive = small, poorly fitted or top-dose-only effect, or another doubt; inactive = no such curve, though single readings can be large; an effect the other way counts as inactive or inconclusive.

Sequence of Thyrotropin-releasing hormone receptor (Homo sapiens) (P34981 whole entry, looked up): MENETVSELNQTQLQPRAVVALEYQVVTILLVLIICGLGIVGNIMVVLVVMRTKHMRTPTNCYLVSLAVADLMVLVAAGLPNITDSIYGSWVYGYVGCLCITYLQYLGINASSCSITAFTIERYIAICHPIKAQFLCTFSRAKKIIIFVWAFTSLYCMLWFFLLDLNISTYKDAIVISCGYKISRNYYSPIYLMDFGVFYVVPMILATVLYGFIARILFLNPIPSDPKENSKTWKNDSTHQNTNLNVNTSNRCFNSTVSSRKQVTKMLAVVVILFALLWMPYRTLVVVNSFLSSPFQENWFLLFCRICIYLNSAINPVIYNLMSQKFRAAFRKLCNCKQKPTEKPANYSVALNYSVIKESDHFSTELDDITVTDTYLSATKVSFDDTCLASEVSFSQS
Sequence of ATPase family AAA domain-containing protein 5 (Homo sapiens) (Q96QE3 whole entry, looked up, the tested form may be a part): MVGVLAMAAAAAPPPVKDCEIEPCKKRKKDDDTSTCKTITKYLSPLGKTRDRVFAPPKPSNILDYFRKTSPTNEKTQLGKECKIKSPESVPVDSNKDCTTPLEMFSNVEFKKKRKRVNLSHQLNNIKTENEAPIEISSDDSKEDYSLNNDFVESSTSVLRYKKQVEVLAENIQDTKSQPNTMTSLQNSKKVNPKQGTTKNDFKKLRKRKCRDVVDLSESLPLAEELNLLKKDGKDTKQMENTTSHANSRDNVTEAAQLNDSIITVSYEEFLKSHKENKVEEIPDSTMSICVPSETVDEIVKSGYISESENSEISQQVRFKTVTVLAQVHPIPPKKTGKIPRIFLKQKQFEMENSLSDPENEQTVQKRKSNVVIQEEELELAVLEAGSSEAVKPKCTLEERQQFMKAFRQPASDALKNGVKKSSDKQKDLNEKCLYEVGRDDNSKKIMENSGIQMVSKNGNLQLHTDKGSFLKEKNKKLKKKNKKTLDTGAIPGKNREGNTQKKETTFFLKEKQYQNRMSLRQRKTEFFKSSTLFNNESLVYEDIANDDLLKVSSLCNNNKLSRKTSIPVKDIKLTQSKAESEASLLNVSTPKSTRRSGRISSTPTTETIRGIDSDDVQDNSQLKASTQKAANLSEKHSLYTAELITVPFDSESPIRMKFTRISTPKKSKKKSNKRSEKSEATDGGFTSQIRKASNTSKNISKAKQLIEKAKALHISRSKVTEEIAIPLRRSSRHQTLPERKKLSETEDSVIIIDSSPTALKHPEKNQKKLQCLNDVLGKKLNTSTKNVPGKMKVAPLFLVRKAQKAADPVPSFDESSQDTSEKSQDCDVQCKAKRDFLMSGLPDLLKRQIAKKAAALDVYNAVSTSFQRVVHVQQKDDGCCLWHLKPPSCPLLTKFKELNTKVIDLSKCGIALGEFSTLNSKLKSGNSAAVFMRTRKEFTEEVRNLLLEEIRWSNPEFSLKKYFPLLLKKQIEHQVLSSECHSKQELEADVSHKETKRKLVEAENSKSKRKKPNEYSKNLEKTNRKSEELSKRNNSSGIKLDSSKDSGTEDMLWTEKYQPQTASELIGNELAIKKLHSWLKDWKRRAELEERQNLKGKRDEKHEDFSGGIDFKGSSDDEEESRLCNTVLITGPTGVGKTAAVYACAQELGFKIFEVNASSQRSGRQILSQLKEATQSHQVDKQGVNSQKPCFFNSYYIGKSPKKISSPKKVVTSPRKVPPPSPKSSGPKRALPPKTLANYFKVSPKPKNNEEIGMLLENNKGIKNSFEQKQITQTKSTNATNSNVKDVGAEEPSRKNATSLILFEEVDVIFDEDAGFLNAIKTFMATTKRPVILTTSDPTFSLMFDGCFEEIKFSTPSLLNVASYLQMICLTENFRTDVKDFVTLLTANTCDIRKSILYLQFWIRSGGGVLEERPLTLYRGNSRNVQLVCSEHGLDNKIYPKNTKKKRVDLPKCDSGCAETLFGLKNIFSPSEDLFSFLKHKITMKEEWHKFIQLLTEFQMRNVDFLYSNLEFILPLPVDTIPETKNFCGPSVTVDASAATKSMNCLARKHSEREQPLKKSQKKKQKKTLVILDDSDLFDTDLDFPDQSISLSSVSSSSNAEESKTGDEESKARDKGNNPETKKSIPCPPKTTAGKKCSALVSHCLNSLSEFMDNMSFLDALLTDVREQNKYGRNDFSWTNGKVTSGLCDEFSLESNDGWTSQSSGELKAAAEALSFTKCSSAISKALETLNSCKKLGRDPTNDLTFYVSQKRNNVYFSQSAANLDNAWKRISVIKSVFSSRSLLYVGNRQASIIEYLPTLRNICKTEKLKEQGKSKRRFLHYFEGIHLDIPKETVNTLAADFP
Sequence of Thyrotropin receptor (Homo sapiens) (P16473 whole entry, looked up): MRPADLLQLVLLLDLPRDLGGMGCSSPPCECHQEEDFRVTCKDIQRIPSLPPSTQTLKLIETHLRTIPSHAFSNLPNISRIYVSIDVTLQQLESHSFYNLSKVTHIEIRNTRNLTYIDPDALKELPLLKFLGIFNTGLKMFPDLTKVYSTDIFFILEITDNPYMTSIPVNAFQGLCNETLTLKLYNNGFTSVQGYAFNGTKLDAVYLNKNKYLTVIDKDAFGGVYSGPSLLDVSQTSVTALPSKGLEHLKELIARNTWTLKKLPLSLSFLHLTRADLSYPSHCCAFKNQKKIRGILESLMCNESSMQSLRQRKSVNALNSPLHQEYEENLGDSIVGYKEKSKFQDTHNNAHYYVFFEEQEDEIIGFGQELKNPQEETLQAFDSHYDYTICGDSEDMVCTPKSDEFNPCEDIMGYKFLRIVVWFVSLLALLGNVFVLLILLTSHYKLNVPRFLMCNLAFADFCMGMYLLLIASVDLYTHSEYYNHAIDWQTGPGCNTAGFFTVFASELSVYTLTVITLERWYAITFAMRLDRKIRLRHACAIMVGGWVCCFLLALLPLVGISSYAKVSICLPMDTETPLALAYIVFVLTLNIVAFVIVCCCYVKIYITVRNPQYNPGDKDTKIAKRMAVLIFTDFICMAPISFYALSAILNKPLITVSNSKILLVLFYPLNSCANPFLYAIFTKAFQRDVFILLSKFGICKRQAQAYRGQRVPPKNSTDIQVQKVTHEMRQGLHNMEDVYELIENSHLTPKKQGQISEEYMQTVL
Sequence of D(1A) dopamine receptor (Homo sapiens) (P21728 whole entry, looked up): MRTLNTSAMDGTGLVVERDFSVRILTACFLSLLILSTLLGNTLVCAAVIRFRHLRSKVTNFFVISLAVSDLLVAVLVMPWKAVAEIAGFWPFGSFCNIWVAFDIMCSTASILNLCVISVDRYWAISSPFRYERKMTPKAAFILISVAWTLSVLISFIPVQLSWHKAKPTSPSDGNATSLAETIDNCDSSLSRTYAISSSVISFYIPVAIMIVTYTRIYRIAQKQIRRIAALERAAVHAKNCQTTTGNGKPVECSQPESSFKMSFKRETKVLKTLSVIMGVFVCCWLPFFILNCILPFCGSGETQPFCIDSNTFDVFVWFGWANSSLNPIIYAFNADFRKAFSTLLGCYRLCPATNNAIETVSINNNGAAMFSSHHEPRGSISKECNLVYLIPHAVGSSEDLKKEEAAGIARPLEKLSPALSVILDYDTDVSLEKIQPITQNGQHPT
Sequence of Tyrosyl-DNA phosphodiesterase 1 (Homo sapiens) (Q9NUW8 whole entry, looked up): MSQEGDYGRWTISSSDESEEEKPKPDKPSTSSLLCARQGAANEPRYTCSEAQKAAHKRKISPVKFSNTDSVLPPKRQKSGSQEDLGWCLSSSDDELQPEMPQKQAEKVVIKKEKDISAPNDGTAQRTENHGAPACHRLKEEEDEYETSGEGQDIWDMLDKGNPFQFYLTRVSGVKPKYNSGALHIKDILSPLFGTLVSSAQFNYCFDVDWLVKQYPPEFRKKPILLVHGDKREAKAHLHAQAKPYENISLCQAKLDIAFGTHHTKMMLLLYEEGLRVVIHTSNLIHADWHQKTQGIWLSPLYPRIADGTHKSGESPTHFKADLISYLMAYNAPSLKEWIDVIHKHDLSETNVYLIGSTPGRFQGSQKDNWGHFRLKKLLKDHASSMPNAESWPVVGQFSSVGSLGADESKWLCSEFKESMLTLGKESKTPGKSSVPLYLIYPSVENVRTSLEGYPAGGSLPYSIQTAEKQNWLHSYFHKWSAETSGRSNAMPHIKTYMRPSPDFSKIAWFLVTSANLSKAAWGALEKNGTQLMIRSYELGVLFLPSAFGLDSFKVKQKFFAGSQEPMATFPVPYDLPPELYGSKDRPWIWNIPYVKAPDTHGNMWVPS

In the case of `CCCCCCCCCCCCCCCC(=O)OC(CC(=O)O)C[N+](C)(C)C` (centres undefined), the outcome in [1] was inactive. For the same molecule, the Potency was 10 µM (active) in [2] and 5.62 µM (active) in [4]. The Potency entry in [3], in assay [5] and in assay [7] was “inactive” throughout. Besides, the activation in assay [6] is 1.06% (inactive). Also, the viability change in assay [7] was -1.76%.
Turning to `CCCCCCCC/C=C\CCCCCCCC(=O)NCCO`, in [1], the molecule was called inactive. In addition, the Potency result in [2], in [3], in [8] and in [7] was “inactive” in each case. In assay [6], the activation is 1.25% (inactive). The viability change in [7] worked out at 1.03%.
`NCCCCC(=O)O`: in assay [1], the molecule was classed as inactive. The Potency entry in assay [2], in assay [3], in assay [4], in [5] and in [7] was “inactive” throughout. The activation in assay [6] is -0.25% (inactive). The viability change in [7] was 11.5%.
On to `Clc1ccc(N2CCN(Cc3c[nH]c4ncccc34)CC2)cc1`, for which the result in [1] was inactive. In addition, the Potency entry in assay [2], in assay [3], in [8], in assay [5] and in assay [7] was “inactive” throughout. Further, the activation in [6] was 2.19% (inactive). Moreover, the viability change in assay [7] was -2.66%.
With `c1cnc2c(c1)ccc1cccnc12`, in [1], the result was inactive. For the same molecule, the Potency entry in assay [2], in assay [3] and in assay [4] was “inactive” each time. In addition, the Potency in [5] is 6.51 µM (active).
As to `O=S(=O)(c1cccc2c(I)cccc12)N1CCCNCC1`, the molecule was classed as inactive in [1]. The Potency result in [3] and in [7] was “inactive” in each case. In addition, the activation in assay [6] is 2.06% (inactive). Further, the viability change in assay [7] was determined as 12.3%.
Regarding `CCCCCCCCCCCCCCCCCC(=O)OC(CC(=O)O)C[N+](C)(C)C` (centres undefined), the call in [1] was inactive. Moreover, the Potency result in assay [3] and in assay [5] was “inactive” in each case. The activation in assay [6] was -0.5% (inactive).
For `O=C1NC(=O)/C(=C/c2ccc3nccnc3c2)S1`, the Potency entry in assay [2], in [3] and in [4] was “inactive” each time.
Regarding `O=C(/C=C/c1ccc(O)cc1)c1ccc(O)cc1O`, the outcome in [1] was inactive. The Potency result in assay [3], in [4] and in assay [7] was “inactive” throughout. Also, in [8], the Potency is 8.2 µM (active). In assay [6], the activation was -5.19% (inactive). The viability change in [7] is -0.936%.
Turning to `CC(C)Cc1ccc([C@H](C)C(=O)O)cc1`, the call in [1] was inactive. Further, the Potency entry in assay [3], in [4], in assay [8] and in assay [7] was “inactive” in each case. Besides, the activation in assay [6] was 0.688% (inactive). Besides, in assay [7], the viability change turned out to be 6.18%.
As to `O=c1[nH]c2cc(C(F)(F)F)ccc2n1-c1cc(C(F)(F)F)ccc1O`, the result in [1] was inactive. In addition, the Potency result in assay [3] was “inactive”. For the same molecule, the activation in assay [6] was 1.88% (inactive). In addition, in [7], the Potency result is “inactive” and the viability change is -2.14%.
As for `CN[C@H](CC(C)C)C(=O)N[C@H]1C(=O)N[C@@H](CC(N)=O)C(=O)N[C@H]2C(=O)N[C@H]3C(=O)N[C@H](C(=O)N[C@H](C(=O)O)c4cc(O)cc(O)c4-c4cc3ccc4O)[C@H](O)c3ccc(c(Cl)c3)Oc3cc2cc(c3O[C@@H]2O[C@H](CO)[C@@H](O)[C@H](O)[C@H]2O[C@H]2C[C@](C)(N)[C@H](O)[C@H](C)O2)Oc2ccc(cc2Cl)[C@H]1O`, the molecule was classed as inactive in assay [1]. Moreover, the activation in assay [6] is -0.312% (inactive).
Consider `CC(C)(C=O)Cc1cc(C(C)(C)C)c(O)c(C(C)(C)C)c1`, for which the call in assay [1] was inactive. Moreover, the Potency entry in assay [8], in assay [5] and in assay [7] was “inactive” throughout. Moreover, the activation in assay [6] is -9.5% (inactive). Also, the viability change in assay [7] amounted to 5.81%.
Regarding `NC[C@@H]1O[C@H](C23CC4CC(CC(C4)C2)C3)Cc2c1ccc(O)c2O`, the molecule was called inactive in assay [1]. Further, the Potency result in assay [3], in assay [8] and in [7] was “inactive” each time. Besides, in assay [6], the activation was 8.12% (inactive). Besides, the viability change in assay [7] is 3.16%.
As to `CO/N=C(\C(=O)N[C@@H]1C(=O)N2C(C(=O)O)=C(COC(C)=O)CS[C@H]12)c1csc(N)n1` (stereo in doubt), in assay [1], the molecule was called inactive. For the same molecule, the Potency in assay [9] was 7.94 µM (active). Moreover, the activation in [6] is 0.688% (inactive).
As to `CNC(=O)[C@H]1O[C@@H](n2cnc3c(NCc4cccc(I)c4)ncnc32)[C@H](O)[C@@H]1O`, the Potency result in assay [2], in assay [3] and in [4] was “inactive” in each case.
Regarding `O=c1[nH]c2ccccc2n1CCCN1CCN(C(c2ccccc2)c2ccccc2)CC1`, the molecule was called inactive in assay [1] and in assay [10].

Values taken from PubChem BioAssay (NCATS).
